This note sets out measurements from PubChem BioAssay (NCATS).

The subject of test [1] is Zika virus NS2B-NS3 protease (unlinked complex). As to the kind of experiment: Primary screen GU Rhodamine qHTS for Zika virus inhibitors: Unlinked NS2B-NS3 protease assay (AID 1347159). Further: on the % scale 0 is the no-effect control and ±100 the full control effect; nearly all actives have a fitted effect of over 60% in size. The procedure, abridged:
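Noncovalent NS2B hydrophilic domain/NS3 protease complex (25 nM final) in 10 mM Tris-HCl pH 8.0, 0.01% Tween 20, preincubated 15 min with compounds (up to 114 microM), then 1.5 microM Rhodamine110 substrate. Fluorescence change over 15 min fitted to 4-parameter Hill.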
On the technique in general: In qHTS, concentration-response curves come from the screen itself.

Test [2] deals with Cytochrome P450 2D6 (Homo sapiens) (UniProt P10635). In words: Cytochrome P450 family 2 subfamily D member 6 (CYP2D6) small molecule antagonists: luciferase biochemical (cell-free) qHTS assay (AID 1645840; active means well fitted curve in the direction sought with a large enough effect in the repeat runs; an effect the other way counts as inactive or inconclusive; further: nearly all actives have a fitted effect of over 55% in size; further: potency means the concentration at half of the fitted maximal effect). The procedure, abridged: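 P450-Glo luminescent screen: recombinant CYP2D6 enzyme–proluciferin substrate mix preincubated with compound 10 min at room temperature, then NADPH regeneration added for 1 h at room temperature. Detection reagent added for 20 min; luciferin light read as relative luminescence units.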
Chain of Cytochrome P450 2D6 (Homo sapiens) (P10635 whole entry, looked up): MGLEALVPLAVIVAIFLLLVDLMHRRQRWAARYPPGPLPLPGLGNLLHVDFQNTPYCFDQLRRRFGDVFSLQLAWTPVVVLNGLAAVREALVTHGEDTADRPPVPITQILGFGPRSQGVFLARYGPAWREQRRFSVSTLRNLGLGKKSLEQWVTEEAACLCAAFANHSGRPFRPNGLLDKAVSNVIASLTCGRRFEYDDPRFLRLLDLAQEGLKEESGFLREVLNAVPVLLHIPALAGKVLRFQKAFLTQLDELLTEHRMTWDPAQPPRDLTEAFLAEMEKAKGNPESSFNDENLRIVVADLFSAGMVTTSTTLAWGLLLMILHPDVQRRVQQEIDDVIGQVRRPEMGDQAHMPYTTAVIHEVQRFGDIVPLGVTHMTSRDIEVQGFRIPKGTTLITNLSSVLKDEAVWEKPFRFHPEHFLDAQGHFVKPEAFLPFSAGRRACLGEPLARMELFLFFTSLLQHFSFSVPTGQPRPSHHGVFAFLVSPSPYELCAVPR

The subject of another test is CRL-7250. In words: Cytotoxic Profiling of Annotated Libraries Using Quantitative High-Throughput Screening (AID 1296008). Further: nearly all actives have a fitted effect of over 60% in size. Further: potency means the concentration at half of the fitted maximal effect. On max response: on the % scale 0 is the no-effect control and ±100 the full control effect. The note with it: Five cell lines viability, CellTiter-Glo ATP luminescence, 48-72 h; max response: stronger effect = lower value. The procedure, abridged:
(§1)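 Cells exposed to compounds for 48 or 72 hr at 37 degrees Celsius. Viability read as ATP-coupled luminescence with CellTiter-Glo after 10 min at room temperature.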

The subject of the next test is KB-3-1. The test is described as above. The note with it: Five cell lines viability, CellTiter-Glo ATP luminescence, 48-72 h; max response: stronger effect = lower value. The procedure, abridged: as §1
A further test concerns HACAT. As to the kind of experiment: qHTS assay to identify novel small-molecules to repurpose for Merkel cell carcinoma treatment (AID 1296009). Further: nearly all actives have a fitted effect of over 60% in size. Conditions: MCC and control cell lines, CellTiter-Glo viability, 72 h; at 44.8 µM (top of the series) unless noted. The procedure, abridged:
(§2)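 Cells were incubated with compound for 72 hr at 37 degree celsius before CellTiter-Glo addition. Luminescence was normalized with no-cell wells as full cytotoxicity and DMSO as baseline.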

The test system of the next test is HeLa. In words: Primary qHTS to identify gynecologic anti-cancer compounds using libraries of approved drugs and bioactive compounds (AID 1345084). Further: nearly all actives have a fitted effect of over 55% in size. Further: potency means the concentration at half of the fitted maximal effect. Conditions: Gynecologic cancer cell panel viability, ATPlite luminescence, 48 h; series mostly up to 57.5 µM. The procedure, abridged:
(§3)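 In this quantitative HTS, cell killing is estimated from loss of ATP-dependent luciferase light. Cells see five compound concentrations over a 48 h exposure.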

For another test, the system named is SKOV3. The description is as above. Conditions: Gynecologic cancer cell panel viability, ATPlite luminescence, 48 h; series mostly up to 57.5 µM. The procedure, abridged: as §3
(In ATP-based viability assays light output follows the ATP content of the culture.)

Test [3] in a line: P-glycoprotein substrates identified in KB-8-5-11 adenocarcinoma cell line, qHTS therapeutic library screen (AID 1346987). Further: nearly all actives have a fitted effect of over 65% in size. Further: potency means the concentration at half of the fitted maximal effect. The procedure, abridged:
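P-gp-mediated resistance screen: KB-8-5-11 cells treated 72 h with compounds in dose-response. CellTiter-Glo viability.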

Test [4] is described as follows: Primary qHTS for inhibitors of nuclear receptor binding SET domain protein 2 (NSD2) in an isogenic RCH-ACV NSD2 p.E1099K mutant (9B) (AID 1645876). Further: nearly all actives have a fitted effect of over 70% in size. Further: potency means the concentration at half of the fitted maximal effect.
The target in test [5] is Cytochrome P450 2C9 (Homo sapiens) (UniProt P11712). As to the kind of experiment: Cytochrome P450 family 2 subfamily C member 9 (CYP2C9) small molecule antagonists: luciferase biochemical (cell-free) qHTS assay (AID 1645842; active means well fitted curve in the direction sought with a large enough effect in the repeat runs; an effect the other way counts as inactive or inconclusive; further: nearly all actives have a fitted effect of over 55% in size; further: potency means the concentration at half of the fitted maximal effect; on activity change, negative = inhibition: on the % scale 0 is the no-effect control and ±100 the full control effect). The procedure, abridged: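 Luminescence, after 20 min with luciferin detection reagent, reflected CYP2C9 turnover during a 1 h NADPH-driven reaction at 37C. Enzyme-substrate mix contained 0.4% bovine serum albumin and was preincubated with compound 10 min at room temperature.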
Chain of Cytochrome P450 2C9 (Homo sapiens) (P11712 whole entry, looked up): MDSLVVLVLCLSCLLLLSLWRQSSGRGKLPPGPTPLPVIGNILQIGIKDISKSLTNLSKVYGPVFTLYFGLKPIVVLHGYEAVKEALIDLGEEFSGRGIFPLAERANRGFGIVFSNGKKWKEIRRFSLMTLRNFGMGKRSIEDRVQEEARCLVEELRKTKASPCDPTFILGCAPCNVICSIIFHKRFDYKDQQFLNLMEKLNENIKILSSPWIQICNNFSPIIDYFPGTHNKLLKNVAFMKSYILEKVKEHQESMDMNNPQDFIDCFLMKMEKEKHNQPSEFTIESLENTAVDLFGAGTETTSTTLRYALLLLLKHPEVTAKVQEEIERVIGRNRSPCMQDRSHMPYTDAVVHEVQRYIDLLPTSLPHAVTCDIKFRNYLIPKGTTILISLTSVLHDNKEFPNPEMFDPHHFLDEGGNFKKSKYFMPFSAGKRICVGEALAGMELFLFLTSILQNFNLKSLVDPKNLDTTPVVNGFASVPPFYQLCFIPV

Test [6] is described as follows: Primary qHTS for inhibitors of nuclear receptor binding SET domain protein 2 (NSD2) in an RCH-ACV wild type WT cells (2C) (AID 1645877). Further: nearly all actives have a fitted effect of over 70% in size. Further: potency means the concentration at half of the fitted maximal effect.
Test [7] has as its target Catechol O-methyltransferase (Homo sapiens) (UniProt P21964). In words: Confirmatory Screen for Target Class Profiling of Small Molecule Inhibitors of Methyltransferases (AID 1745852). On activity change, negative = inhibition: on the % scale 0 is the no-effect control and ±100 the full control effect. The note with it: MTase-Glo luminescence, SAH detection, recombinant enzyme; measured here: COMT max response; stronger effect = lower value.
In test [8] the target is Guanidinoacetate N-methyltransferase (Homo sapiens) (UniProt Q14353). Described as above. Conditions: activity change, negative = inhibition: at 57.3 µM (top of the series) unless noted.
Test [9] concerns the target Nicotinamide N-methyltransferase (Homo sapiens) (UniProt P40261). The description is as above. Conditions: MTase-Glo luminescence, SAH detection, recombinant enzyme; measured here: NNMT max response; stronger effect = lower value.
For test [10], the target named is Phenylethanolamine N-methyltransferase (Homo sapiens) (UniProt P11086). The description is as above. The note with it: MTase-Glo luminescence, SAH detection, recombinant enzyme; measured here: PNMT max response; stronger effect = lower value.
Chain of Phenylethanolamine N-methyltransferase (Homo sapiens) (P11086 whole entry, looked up): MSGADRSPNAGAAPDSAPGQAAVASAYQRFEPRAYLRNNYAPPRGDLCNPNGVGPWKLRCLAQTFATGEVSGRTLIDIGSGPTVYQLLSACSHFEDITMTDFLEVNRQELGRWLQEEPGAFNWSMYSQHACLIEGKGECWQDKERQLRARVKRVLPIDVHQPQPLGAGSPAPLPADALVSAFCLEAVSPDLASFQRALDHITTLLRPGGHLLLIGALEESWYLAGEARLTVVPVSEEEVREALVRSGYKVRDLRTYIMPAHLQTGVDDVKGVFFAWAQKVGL
The subject of a further test is NIH3T3. In words: qHTS assay to identify novel small-molecules to repurpose for Merkel cell carcinoma treatment (AID 1296009). Further: nearly all actives have a fitted effect of over 60% in size. The note with it: MCC and control cell lines, CellTiter-Glo viability, 72 h; at 44.8 µM (top of the series) unless noted. The procedure, abridged:
as §2

The subject of the next test is HEK293. In words: Cytotoxic Profiling of Annotated Libraries Using Quantitative High-Throughput Screening (AID 1296008). Further: nearly all actives have a fitted effect of over 60% in size. Further: potency means the concentration at half of the fitted maximal effect. On max response: on the % scale 0 is the no-effect control and ±100 the full control effect. The note with it: Five cell lines viability, CellTiter-Glo ATP luminescence, 48-72 h; max response: stronger effect = lower value. The procedure, abridged: as §1

Molecules are shown by their SMILES. Results filed as inconclusive are left out. Activity calls are given as the source filed them. Unless noted, the call rests on the fitted dose curve; in most records, active means well fitted curve in the direction sought with a large enough effect; inconclusive means small, poorly fitted or top-dose-only effect, or another doubt; inactive means no such curve, though single readings can be large; an effect the other way counts as inactive or inconclusive.

Chain of Catechol O-methyltransferase (Homo sapiens) (P21964 whole entry, looked up): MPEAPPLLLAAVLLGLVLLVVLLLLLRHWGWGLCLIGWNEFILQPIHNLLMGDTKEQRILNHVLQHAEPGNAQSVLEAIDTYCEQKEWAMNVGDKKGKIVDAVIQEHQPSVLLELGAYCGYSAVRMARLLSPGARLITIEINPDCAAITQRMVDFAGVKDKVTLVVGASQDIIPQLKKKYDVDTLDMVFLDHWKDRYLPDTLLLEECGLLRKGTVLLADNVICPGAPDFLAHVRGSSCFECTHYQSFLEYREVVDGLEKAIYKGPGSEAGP
Chain of Nicotinamide N-methyltransferase (Homo sapiens) (P40261 whole entry, looked up): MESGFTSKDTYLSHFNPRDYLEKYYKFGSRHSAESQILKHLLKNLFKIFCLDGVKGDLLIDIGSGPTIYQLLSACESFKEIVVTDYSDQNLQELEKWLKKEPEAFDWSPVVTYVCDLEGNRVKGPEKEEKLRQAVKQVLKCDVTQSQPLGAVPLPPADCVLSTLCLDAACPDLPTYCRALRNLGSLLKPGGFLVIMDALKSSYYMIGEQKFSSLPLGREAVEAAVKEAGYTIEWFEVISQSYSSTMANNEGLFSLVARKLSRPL

Regarding `CN1C(=O)C(Cc2ccc3ccccc3c2)N=C(c2ccc(O)cc2)c2cc(Cl)ccc21` (stereo not given), the Potency result (in test [1]; in the test on HeLa; with SKOV3) was “inactive” each time. Besides, the Potency in [2] was 10700 nM (active). The max response in the test with CRL-7250 was -21.8% (inactive); in the test on KB-3-1, -24.1% (inactive). The outcome in the test on HACAT was “inactive”.

For `C=C[C@H]1CN2CCC1C[C@H]2[C@H](O)c1ccnc2ccccc12` (stereo not given in full), the Potency result (in [3]; in test [1]; in [4]; with HeLa; in the test with SKOV3) was “inactive” in each case. Besides, the max response was -4.97% (inactive) in the test on CRL-7250 and 2.39% (inactive) in the test with KB-3-1.

`O=C(N[C@H]1CN2CCC1CC2)c1cc2cccc(Cl)c2s1`: the Potency result (in [1]; in [5]; in the test with SKOV3) was “inactive” each time. In addition, in test [2], the Potency is 16900 nM (active). Further, the max response with CRL-7250 was -12.3% (inactive); in the test with KB-3-1 it was 2.28% (inactive).

Take `Oc1ccc2c(c1)C13CCCC[C@H]1[C@@H](C2)N(CC1CCC1)CC3`: the Potency in test [4] and in test [6] was 23000 nM (active) each time. Besides, the results for the activity in [7], in test [9] and in [10] were -7.63%, -13.8% and -7.17%, respectively. Also, the activity change, negative = inhibition in test [8] is -6.87%. Besides, the max response in the test on CRL-7250 was -16.2% (inactive); in the test with KB-3-1, -12.4% (inactive). For the same compound, the outcome in the test with HACAT was “inactive”.

In the case of `C=C1C(=O)O[C@@H]2[C@H]3C(=C)[C@@H](O)C[C@H]3C(=C)C[C@@H](O)[C@@H]12`, the Potency result (in test [3]; in the test on HeLa; with SKOV3) was “inactive” throughout. The Potency in test [4] is 16300 nM (active); in test [6], 6490 nM (active). The max response is -8.41% (inactive) with CRL-7250 and 6.92% (inactive) in the test on KB-3-1.

In the case of `C/C=C1/CN2CC[C@]34C(=Nc5ccccc53)[C@@H]2C[C@@H]1[C@H]4C(=O)OC`, the Potency entry (in test [3]; in [4]; in test [6]; in the test on HeLa; in the test on SKOV3) was “inactive” each time. The max response in the test with CRL-7250 is 2.71% (inactive); with KB-3-1, -1.68% (inactive).

For the compound `CO[C@H]1C[C@H](O[C@H]2CC[C@]3(C=O)[C@H]4CC[C@]5(C)[C@@H](C6=CC(=O)OC6)CC[C@]5(O)[C@@H]4CC[C@]3(O)C2)O[C@H](C)[C@H]1O`, the Potency in [3] is 126 nM (active); in test [4], 39.9 nM (active); in test [6], 89.3 nM (active); with CRL-7250, 112 nM (active); in the test on KB-3-1 it was 126 nM (active); in the test with SKOV3, 141 nM (active). The Potency result in test [1] is “inactive”. Besides, the outcome with NIH3T3 was “inactive [at 17.4 µM]”.

Turning to `CO/C1=C\C(C)=C\[C@@H](C)[C@@H](O)[C@@H](C)C/C(C)=C/C=C/[C@H](OC)[C@@H]([C@@H](C)[C@@H](O)[C@H](C)[C@@]2(O)C[C@@H](O)[C@H](C)[C@@H](C(C)C)O2)OC1=O`, the Potency in test [3] was 109 nM (active); in test [4], 48.3 nM (active); in test [6], 30.5 nM (active); in the test on CRL-7250 it was 86.2 nM (active); with KB-3-1, 61.1 nM (active); in the test on HeLa it was 126 nM (active).

In the case of `COc1cccc(NCC(F)Cn2c3ccc(Br)cc3c3cc(Br)ccc32)c1` (stereo not given), the Potency result (in test [1]; in test [2]; in the test with HeLa) was “inactive” throughout. Moreover, the Potency is 7560 nM (active) in test [5]; 20500 nM (active) in test [6]; 13000 nM (active) in the test on HEK293; 18400 nM (active) with KB-3-1; 14100 nM (active) in the test with SKOV3.
